# SARS 3CLpro inh – SARS-CoV 3CLpro protease inhibitors, primary screen, biochemical, quenched FRET | Replicase polyprotein 1ab (Severe acute respiratory syndrome coronavirus), P0C6X7 | recombinant SARS-CoV 3CLpro, quenched FRET peptide cleavage | inhibition, % at 6 µM | actives 0.14% (n = 290,000); in the data active = inhibition above about 12%
# Mtb FBA inh – Mtb FBA enzyme inhibitors, primary screen, biochemical, fluorescence, strain H37Rv; purified M. tuberculosis FBA, fluorescence read-out; Fructose-bisphosphate aldolase (Mycobacterium tuberculosis (strain ATCC 25618 / H37Rv)), …; actives 2.3% (n = 360,000); inhibition, % at 1 µM;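 note: 0% = vehicle and 100% = reference inhibitor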
# Target sequence (P9WQA3 whole entry, looked up): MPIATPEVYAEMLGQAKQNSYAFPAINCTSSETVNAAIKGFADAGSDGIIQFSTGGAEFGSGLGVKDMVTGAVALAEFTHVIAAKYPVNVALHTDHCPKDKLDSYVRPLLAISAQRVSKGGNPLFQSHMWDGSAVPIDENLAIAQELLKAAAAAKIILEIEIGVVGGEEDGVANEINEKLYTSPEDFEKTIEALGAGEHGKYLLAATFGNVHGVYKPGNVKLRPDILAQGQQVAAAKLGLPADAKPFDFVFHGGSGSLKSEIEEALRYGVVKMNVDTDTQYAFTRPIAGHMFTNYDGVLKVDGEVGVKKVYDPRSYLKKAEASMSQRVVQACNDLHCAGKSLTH
# PrPC surface inh – inhibitors of human cell surface prion protein PrPC, primary screen, cell-based, TR-FRET. Major prion protein (Homo sapiens), P04156. TR-FRET read-out. inhibition, % at 13.8 µM. actives 0.43% (n = 370,000). AID 720596, 2013; in the data active = inhibition above about 24%; note: 0% = median of the test wells and 100% = reference compound wells
# BH1578 lux ind – inducers of Vibrio cholerae quorum light production without autoinducers, primary screen, BH1578 luxS cqsA deficient, single point. V. cholerae BH1578 lux reporter, luminescence, 6 h. activation, % at 18.7 µM. actives 0.16% (n = 350,000). AID 588436, 2011; in the data active = activation mostly above about 9.7%, no sharp cut-off
# GDH-TPI counter-1 – GDH-TPI coupling enzyme inhibitors, primary screen, artefact control for M. tuberculosis FBA inhibitor project, biochemical, absorbance, full deck. GDH-TPI coupled enzyme counterscreen, NADH absorbance. actives 1.2% (n = 360,000). inhibition, % at 4.8 µM; in the data active = inhibition above about 30%;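 note: 0% = DMSO wells and 100% = wells lacking the enzyme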
# Mtb FBA confirm – M. tuberculosis aldolase blockers, biochemical, fluorescence, strain H37Rv, confirmation. actives 78% (n = 5,600). inhibition, % at 1 µM. purified M. tuberculosis FBA, fluorescence read-out. AID 651616, 2012. shares compounds with Mtb FBA inh;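 note: 0% = vehicle wells and 100% = reference inhibitor wells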
# GDH-TPI counter-2 – GDH-TPI coupling enzyme inhibitors, artefact control for M. tuberculosis FBA inhibitor project, biochemical, fluorescence, high throughput | shares compounds with Mtb FBA inh | GDH-TPI coupled enzyme counterscreen | inhibition, % at 1 µM | actives 81% (n = 5,600); in the data active = inhibition above about 10%
# The depositor's hits bear a star; i = inactive; / = no result given; + = active, no number. Only some compounds are listed: those with a hit (about 3.9% of all), similar ones and a draw of the others. Cut-off read from the data, not from the text of the source, unless noted: active = inhibition above about 27%; inactive = the rest.
SMILES,SARS 3CLpro inh,Mtb FBA inh,PrPC surface inh,BH1578 lux ind,GDH-TPI counter-1,Mtb FBA confirm,GDH-TPI counter-2
O=C(O)c1cccc(NC(=O)c2cccc(S(=O)(=O)N3CCc4ccccc4C3)c2)c1,7,2,-6,-2,-8,/,/
CC1(C)CC(=O)c2cc(OCC(=O)O)ccc2O1,-1,64*,3,0,15,101*,75*
CCC(=O)Nc1cccc(-c2cn3ccccc3n2)c1,4,27,7,0,3,/,/
Cc1c(Br)c(=O)oc2c(C)c(O)ccc12,1,41*,18,0,14,196*,169*
CC(=O)N=c1c(C#N)cc2c(=O)n3ccccc3nc2n1Cc1ccccc1,5,28*,7,-1,-7,122*,108*
N#CCC(=O)Nc1ccc(C(=O)NCc2ccccn2)cc1,1,27*,1,0,-1,114*,72*
CCOc1ccc(-c2nc(C#N)c(N3CCCCCC3)o2)cc1,3,100*,-3,0,14,46*,42*
COc1cccc2c(=O)c3c(oc12)CCCC3,/,45*,-3,i,6,131*,94*
Cc1ccc(C=NNC(=O)C(=O)Nc2ccc(Cl)c([N+](=O)[O-])c2)cc1,/,-1,-3,/,/,/,/
Cc1cccc(NC(=O)CSc2nc(=O)n(CCCN3CCOCC3)c3c2CCCC3)c1C,/,3,-4,0,-11,/,/
CC(=O)Nc1ccc2nc(-c3ccccc3)cn2c1,-1,38*,1,-1,14,+,184*
C=CCn1c(-c2ccc(N)cc2)nc2ccccc21,-2,92*,0,0,12,12,-3
CN1C(=O)c2ccccc2N(C)C1c1cccs1 (stereo unspecified),2,36*,7,i,15,200*,136*
O=C(NC1CCCCC1)C1CC(=O)N(c2cccc([N+](=O)[O-])c2)C1 (stereo unspecified),-2,1,-7,0,6,/,/
COc1cc(C(C)n2nnc3ccccc32)ccc1O (stereo unspecified),/,-2,4,i,0,/,/
COc1ccc2c(c1)NP(=S)(c1ccccc1)N2C (stereo unspecified),/,27*,-15,i,2,67*,55*
CCc1c(C)c2ccc(OCC(=O)OC)cc2oc1=O,0,70*,14,0,17,61*,48*
N#Cc1c2c(c(NCCN3CCOCC3)n3c1nc1ccccc13)CCCC2,-8,16,11,-2,-1,/,/
CC(=O)Nc1cccc(-c2nc3ccccc3s2)c1,6,6,-9,-1,-1,/,/
CC(C)CNc1ncnc2c1ncn2[C@H]1CN(C2CCCC2)C[C@@H](CO)O1,/,-1,-3,-1,-5,/,/
Cc1nn(Cc2ccccc2Cl)c2sc(C(=O)Nc3ccccc3N3CCOCC3)cc12,6,97*,-6,0,15,72*,64*
CC(C)Cn1c(N)c(C(=O)NCC2CCCO2)c2nc3ccccc3nc21 (stereo unspecified),3,85*,4,-1,20,60*,35*
O=c1[nH]c2cc3c(cc2cc1C(c1nnnn1C1CCCC1)N1CCSCC1)OCCO3 (stereo unspecified),-2,31*,7,i,16,144*,91*
Cc1cc(C)n2c(Br)c(CN3CC4CC(C3)c3cccc(=O)n3C4)nc2n1 (stereo unspecified),0,0,-12,0,11,/,/
COCCCNC(=O)c1c(N)n(/N=C/c2cccnc2)c2nc3ccccc3nc12,1,-6,-11,0,9,/,/
SMILES,SARS 3CLpro inh,Mtb FBA inh,PrPC surface inh,BH1578 lux ind,GDH-TPI counter-1,Mtb FBA confirm,GDH-TPI counter-2
COc1cc(OC)c(C2=NOC(C(=O)Nc3ccc4c(c3)OCO4)C2)cc1Cl (stereo unspecified),0,57*,-2,0,1,53*,42*
O=C1CC(N2CCN(S(=O)(=O)c3ccccc3F)CC2)C(=O)N1c1ccccc1Cl (stereo unspecified),/,3,-1,2,5,/,/
O=C(NN1C(=O)c2ccccc2NC12CCCCC2)c1ccccc1,2,6,-2,0,-5,/,/
Cc1ccc(C(=O)Nc2ccccc2C(=O)NCc2ccco2)cc1,/,-1,5,i,-3,/,/
Cc1ccc(-n2nc(C)c3c2NC2=C(C(=O)CC(C)(C)C2)C3c2ccccc2OCC(=O)O)cc1 (stereo unspecified),6,37*,2,0,4,194*,129*
Cc1cc(/C=N/n2cnnc2)c(C)n1-c1ccccc1,6,11,2,-1,7,/,/
CCCCNC(=O)/C(=C/c1ccccc1)NC(C)=O,-4,0,0,i,5,/,/
Cc1onc(-c2ccccc2Cl)c1C(=O)OCC(=O)N1CCN(c2ccccc2)CC1,/,-2,2,i,-3,/,/
Cn1c(O)c(C=NCCN2CCOCC2)c(=O)[nH]c1=S,-3,2,11,-1,18,/,/
O=c1oc2ccccc2cc1-c1cn2cccnc2n1,-2,29*,-34,0,45*,+,196*
Cc1ccc(-c2oc3ccccc3c(=O)c2OCC(=O)O)cc1,3,5,-8,1,7,/,/
Cc1ccc(Cn2cc(COC(=O)Nc3ccc(F)cc3)nn2)cc1,/,/,0,/,/,/,/
COc1ccc(C2CC(=O)Oc3c2c(=O)n(C)c2ccccc32)c(OC)c1OC (stereo unspecified),10,37*,1,0,3,-21,-19
C=CCN1C(=O)c2ccc(C(=O)OCC(=O)N3CCN(c4ccccc4)CC3)cc2C1=O,/,5,13,-2,5,/,/
CCc1c(C)c2ccc(OC(C)C(=O)NC(Cc3c[nH]c4ccc(O)cc34)C(=O)O)c(C)c2oc1=O (stereo unspecified),4,43*,-2,-1,27,/,+
Cc1ccc(CNc2ncnc3ccc(-c4ccc(CO)o4)cc23)o1,/,81*,-8,i,26,8,-1
Cc1cc(C)n2c(Br)c(CN3CCCC(C)C3)nc2n1 (stereo unspecified),0,35*,3,i,-7,77*,58*
OCCNc1nc(N2CCN(c3ccccc3)CC2)nc2ccccc12,0,107*,-1,0,13,+,177*
CC(C)CCNC(=O)C(c1ccco1)N(Cc1ccccc1)C(=O)c1snc(C(N)=O)c1N (stereo unspecified),0,2,1,0,3,/,/

# Source: PubChem (several laboratories)
